Laboratory results as given in ChEMBL document CHEMBL3988442, “University of Dundee, Small-Polar-MMV Screening Library” (2021).
For some assays here: Results with a measured potency or affinity are listed apart.

Assays:
Set-up in all cases: scale not given: direction of the effect not stated beside the values
[1] = biological target: Protein translocase subunit SecA (Escherichia coli (strain K12)) (UniProt P10408); test: Assay to Identify E. coli SecA ATPase Inhibitors; format: functional; details: 30 µM
Sequence of Protein translocase subunit SecA (Escherichia coli (strain K12)) (P10408 whole entry): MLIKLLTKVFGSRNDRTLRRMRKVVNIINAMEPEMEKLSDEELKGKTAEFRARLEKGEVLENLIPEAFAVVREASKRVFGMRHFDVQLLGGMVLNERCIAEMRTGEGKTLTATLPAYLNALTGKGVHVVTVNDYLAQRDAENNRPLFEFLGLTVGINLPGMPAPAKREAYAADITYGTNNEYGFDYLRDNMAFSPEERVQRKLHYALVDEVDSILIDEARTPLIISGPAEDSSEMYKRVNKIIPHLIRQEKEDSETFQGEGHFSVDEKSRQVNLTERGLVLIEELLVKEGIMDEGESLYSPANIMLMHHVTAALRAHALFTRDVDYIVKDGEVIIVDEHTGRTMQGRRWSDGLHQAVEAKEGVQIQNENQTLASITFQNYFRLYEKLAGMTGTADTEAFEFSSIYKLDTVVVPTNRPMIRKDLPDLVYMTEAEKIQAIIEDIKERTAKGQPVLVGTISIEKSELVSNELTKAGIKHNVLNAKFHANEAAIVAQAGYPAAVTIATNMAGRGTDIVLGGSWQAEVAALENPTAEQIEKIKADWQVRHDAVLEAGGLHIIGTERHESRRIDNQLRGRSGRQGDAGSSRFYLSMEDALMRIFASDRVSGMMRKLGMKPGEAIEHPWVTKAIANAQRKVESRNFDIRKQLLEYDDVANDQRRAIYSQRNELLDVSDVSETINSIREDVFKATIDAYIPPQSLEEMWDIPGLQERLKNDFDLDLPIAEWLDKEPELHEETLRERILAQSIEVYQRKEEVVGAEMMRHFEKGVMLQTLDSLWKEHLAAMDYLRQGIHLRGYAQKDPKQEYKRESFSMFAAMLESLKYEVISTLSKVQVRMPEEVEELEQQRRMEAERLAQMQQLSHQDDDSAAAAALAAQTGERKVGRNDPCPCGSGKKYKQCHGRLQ

[2] = biological target: T1, Ubiquitin-activating enzyme e1, putative (Leishmania donovani (strain BPK282A1)) (UniProt E9BSI1); test: Leishmania donovani Ubiquitin Activating Enzyme (LdE1); format: functional; details: 30 µM
T1 sequence (whole entry): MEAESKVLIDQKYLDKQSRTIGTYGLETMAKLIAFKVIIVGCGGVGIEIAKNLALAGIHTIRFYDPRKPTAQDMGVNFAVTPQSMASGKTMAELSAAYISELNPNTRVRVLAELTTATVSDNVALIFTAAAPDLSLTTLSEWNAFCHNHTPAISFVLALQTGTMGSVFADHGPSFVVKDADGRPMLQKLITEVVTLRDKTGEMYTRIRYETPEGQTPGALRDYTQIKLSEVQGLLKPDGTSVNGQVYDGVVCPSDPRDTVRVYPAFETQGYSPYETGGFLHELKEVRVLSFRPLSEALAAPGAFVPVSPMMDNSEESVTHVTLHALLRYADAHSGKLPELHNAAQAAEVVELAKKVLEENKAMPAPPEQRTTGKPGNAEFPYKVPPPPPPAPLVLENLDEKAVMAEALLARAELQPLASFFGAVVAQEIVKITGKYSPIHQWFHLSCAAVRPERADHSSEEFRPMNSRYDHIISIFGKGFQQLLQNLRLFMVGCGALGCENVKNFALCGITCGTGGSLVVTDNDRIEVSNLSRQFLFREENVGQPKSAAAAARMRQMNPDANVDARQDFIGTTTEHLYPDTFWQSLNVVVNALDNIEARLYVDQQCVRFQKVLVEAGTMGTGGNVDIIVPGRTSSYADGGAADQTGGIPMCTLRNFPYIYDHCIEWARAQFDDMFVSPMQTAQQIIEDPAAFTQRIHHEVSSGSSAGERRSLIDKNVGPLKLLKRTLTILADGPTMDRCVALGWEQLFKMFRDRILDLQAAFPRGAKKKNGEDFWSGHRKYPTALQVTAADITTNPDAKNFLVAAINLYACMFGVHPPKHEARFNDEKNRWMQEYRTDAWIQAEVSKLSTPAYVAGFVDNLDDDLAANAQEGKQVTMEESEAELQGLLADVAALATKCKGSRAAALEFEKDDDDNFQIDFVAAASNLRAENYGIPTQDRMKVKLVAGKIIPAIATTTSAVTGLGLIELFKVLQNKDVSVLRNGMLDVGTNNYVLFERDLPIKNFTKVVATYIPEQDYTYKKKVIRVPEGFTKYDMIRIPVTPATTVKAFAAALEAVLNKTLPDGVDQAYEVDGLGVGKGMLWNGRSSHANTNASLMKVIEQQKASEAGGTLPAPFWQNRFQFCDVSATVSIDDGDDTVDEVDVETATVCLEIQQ

[3] = biological target: AMP-activated protein kinase, AMPK (Homo sapiens) (UniProt P54646+O43741+P54619+Q9UGJ0+Q9Y478+Q13131+Q9UGI9); test: AMP-dependent Kinase enzyme assay. An in vitro enzyme assay that detects ADP turnover that is directly proportional to AMPK activity. This uses naive AMPK that is activated during the assay with MK-8722; format: functional; details: 30 µM
[4] = biological target: Sialic acid-binding Ig-like lectin 9 (Homo sapiens) (UniProt Q9Y336); test: Hs-Siglec9 ALPHAscreen SOP 20170721; details: 10 µM
Sequence of Sialic acid-binding Ig-like lectin 9 (Homo sapiens) (Q9Y336 whole entry): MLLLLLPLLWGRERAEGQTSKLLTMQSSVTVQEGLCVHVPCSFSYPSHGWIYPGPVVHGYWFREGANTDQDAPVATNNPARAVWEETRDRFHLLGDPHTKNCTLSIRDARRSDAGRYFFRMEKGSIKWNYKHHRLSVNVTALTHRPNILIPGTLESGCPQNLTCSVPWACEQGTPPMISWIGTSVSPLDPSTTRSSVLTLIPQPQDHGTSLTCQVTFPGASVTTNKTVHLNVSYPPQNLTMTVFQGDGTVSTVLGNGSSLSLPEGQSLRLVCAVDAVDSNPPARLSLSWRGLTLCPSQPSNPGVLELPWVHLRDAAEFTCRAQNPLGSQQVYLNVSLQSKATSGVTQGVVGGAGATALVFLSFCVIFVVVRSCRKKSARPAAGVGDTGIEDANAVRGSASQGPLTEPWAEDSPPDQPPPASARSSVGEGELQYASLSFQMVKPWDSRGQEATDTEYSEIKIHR

[5] = tested on: Trypanosoma cruzi; test: Trypanosoma cruzi phosphomannomutase and mannose-1-phosphate guanylyltransferase assay; format: functional; details: 10 µM
[6] = biological target: T2, Arginase-2, mitochondrial (Homo sapiens) (UniProt P78540); test: in vitro enzyme assay to detect the production of urea directly proportional to the activity of Arginase II; format: functional; details: 33.3 µM; further: in the data most compounds retested in dose-response had high values
T2 sequence (whole entry): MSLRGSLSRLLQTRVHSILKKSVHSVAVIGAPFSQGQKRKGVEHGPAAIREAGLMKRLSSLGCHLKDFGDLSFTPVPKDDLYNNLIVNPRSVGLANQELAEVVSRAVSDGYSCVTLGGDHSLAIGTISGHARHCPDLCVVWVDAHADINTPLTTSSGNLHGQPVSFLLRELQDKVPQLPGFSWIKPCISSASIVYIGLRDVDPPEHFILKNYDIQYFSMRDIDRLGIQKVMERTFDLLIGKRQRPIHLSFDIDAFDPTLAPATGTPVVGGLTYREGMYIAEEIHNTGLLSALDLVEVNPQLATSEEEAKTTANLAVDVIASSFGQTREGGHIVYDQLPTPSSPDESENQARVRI

[7] = biological target: T3, Proteasome subunit beta (Trypanosoma cruzi) (UniProt O96673); test: Trypanosoma cruzi proteasome chymotrypsin-like activity (TcProtChymo) assay.; further: in the data most compounds retested in dose-response had high values; format: functional; details: 9.37 µM
T3 sequence (whole entry): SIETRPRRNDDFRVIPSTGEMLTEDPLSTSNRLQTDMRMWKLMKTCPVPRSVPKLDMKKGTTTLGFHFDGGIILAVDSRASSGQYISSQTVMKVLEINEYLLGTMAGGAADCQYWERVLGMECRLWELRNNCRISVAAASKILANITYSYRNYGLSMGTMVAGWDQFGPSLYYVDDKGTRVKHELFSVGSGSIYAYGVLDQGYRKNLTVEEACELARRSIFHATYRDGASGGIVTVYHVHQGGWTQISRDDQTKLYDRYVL

[8] = species: Homo sapiens; test: To identify inhibition of the IFN signalling (Jak-Stat) pathway via expression of an eGFP reporter gene under the control of an IFN-stimulated response element (ISRE) containing MxA promoter.; format: functional; details: 30 µM
[9] = biological target: T4, Tyrosyl-tRNA synthetase, putative (Trypanosoma cruzi (strain CL Brener)) (UniProt Q4DSP6); test: Trypanosoma cruzi tyrosyl tRNA synthetase (TcYRS) _High Tyrosine SOP; format: functional; details: 30 µM; further: in the data most compounds retested in dose-response had high values
T4 sequence (whole entry): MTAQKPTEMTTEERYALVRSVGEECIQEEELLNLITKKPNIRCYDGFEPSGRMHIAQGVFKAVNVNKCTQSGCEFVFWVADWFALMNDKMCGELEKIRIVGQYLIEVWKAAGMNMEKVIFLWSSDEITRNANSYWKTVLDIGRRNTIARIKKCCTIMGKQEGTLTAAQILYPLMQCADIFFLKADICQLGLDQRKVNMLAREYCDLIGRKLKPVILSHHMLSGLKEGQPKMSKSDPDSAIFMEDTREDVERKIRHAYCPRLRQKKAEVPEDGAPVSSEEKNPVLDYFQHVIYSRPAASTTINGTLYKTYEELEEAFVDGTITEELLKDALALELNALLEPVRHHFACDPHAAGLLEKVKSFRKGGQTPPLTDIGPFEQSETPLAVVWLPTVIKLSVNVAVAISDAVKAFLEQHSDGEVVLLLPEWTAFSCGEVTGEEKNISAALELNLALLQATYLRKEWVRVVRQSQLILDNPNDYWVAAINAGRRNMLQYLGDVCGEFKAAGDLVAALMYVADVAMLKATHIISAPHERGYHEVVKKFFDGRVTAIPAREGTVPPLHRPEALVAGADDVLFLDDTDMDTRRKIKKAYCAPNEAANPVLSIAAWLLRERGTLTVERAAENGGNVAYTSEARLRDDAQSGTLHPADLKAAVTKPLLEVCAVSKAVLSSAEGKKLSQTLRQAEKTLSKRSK

[10] = biological target: T4, Tyrosyl-tRNA synthetase, putative (Trypanosoma cruzi (strain CL Brener)); test: Trypanosoma cruzi tyrosyl tRNA synthetase (TcYRS) SOP; format: functional; details: 30 µM
[11] = biological target: Chromo domain-containing protein 1 (Saccharomyces cerevisiae (strain ATCC 204508 / S288c) (Baker's yeast)) (UniProt P32657); test: ScCHD-1 Enzyme Inhibition Assay; format: functional; details: 30 µM; further: in the data most compounds retested in dose-response had high values
Sequence of Chromo domain-containing protein 1 (Saccharomyces cerevisiae (strain ATCC 204508 / S288c) (Baker's yeast)) (P32657 whole entry, the tested form may be a part): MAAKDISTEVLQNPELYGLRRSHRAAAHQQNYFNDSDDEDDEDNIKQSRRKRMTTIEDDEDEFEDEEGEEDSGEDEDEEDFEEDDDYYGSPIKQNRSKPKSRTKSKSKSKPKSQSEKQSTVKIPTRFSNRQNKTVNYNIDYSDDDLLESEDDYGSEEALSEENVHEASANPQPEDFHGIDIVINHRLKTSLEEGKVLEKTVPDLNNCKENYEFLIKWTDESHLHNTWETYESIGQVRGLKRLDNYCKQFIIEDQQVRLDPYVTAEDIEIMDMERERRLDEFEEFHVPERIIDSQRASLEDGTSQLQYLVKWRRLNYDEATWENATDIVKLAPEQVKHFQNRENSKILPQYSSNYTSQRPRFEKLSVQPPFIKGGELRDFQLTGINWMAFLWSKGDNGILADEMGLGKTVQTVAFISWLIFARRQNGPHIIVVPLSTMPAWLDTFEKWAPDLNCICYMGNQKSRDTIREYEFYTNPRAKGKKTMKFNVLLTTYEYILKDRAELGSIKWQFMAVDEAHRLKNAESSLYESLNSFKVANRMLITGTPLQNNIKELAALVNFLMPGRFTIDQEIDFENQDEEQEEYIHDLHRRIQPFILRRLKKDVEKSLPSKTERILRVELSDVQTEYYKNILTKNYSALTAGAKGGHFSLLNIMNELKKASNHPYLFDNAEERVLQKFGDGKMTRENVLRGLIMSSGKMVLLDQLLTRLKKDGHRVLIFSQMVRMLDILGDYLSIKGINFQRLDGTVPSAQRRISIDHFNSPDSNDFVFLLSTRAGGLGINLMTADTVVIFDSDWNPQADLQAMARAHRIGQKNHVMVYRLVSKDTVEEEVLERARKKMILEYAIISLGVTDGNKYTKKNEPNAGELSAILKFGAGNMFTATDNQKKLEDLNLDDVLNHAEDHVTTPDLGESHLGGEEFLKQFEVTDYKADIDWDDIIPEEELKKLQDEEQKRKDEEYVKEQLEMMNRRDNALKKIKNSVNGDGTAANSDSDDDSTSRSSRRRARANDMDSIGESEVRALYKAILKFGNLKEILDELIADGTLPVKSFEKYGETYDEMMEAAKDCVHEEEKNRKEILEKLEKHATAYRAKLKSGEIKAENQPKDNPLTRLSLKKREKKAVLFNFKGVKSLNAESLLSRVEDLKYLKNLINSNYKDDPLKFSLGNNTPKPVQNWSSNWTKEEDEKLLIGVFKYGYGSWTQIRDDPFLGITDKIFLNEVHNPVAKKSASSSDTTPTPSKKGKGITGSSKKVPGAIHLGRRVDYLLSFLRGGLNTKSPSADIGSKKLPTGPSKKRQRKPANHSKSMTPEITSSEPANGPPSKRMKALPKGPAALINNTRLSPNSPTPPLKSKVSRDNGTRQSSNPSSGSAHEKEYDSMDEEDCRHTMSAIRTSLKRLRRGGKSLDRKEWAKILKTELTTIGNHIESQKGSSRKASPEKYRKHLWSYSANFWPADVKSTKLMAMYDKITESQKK

SMILES	Percent Effect [1] [%]	Percent Effect [2] [%]	Percent Effect [3] [%]	Percent Effect [4] [%]	Percent Effect [5] [%]	Percent Effect [6] [%]	Percent Effect [7] [%]	Percent Effect [8] [%]	Percent Effect [9] [%]	Percent Effect [10] [%]	Percent Effect [11] [%]
CCN(CC1CN(CCc2ccccn2)CCO1)c1cccnn1 (configuration not stated)	-2.15	0	-5.23	-0.0186	4.77	3.12	14.7	-14.7	0.546	1.24	2.6
CCOC(=O)c1sc2ccsc2c1CNC(=O)C(C)(C)C#N	-2.65	0	8.08	1.84	1.76	-5.73	-5.57	13.9	5.94	11	14.5
O=C(c1ccc2c(c1)CCCC2)N1CCOCC1c1ncon1 (configuration not stated)	-2.2	5.41	-9.67	7.55	2.17	-5.61	9.37	5.93	3.45	13.6	-8.29
Cc1nc(CN(C)C2CCN(CC3CCCCC3)C2)no1 (configuration not stated)	-3.09	18.9	-8.63	1.46	4.55	-7.95	8.8	10.1	5.94	23.2	-8.81
CC(C)OCCCNC(=O)CN1CCC(N2CCN(C)C2=O)CC1	-4.79	-12.7	-9.11	10.6	4.82	-1.9	7.45	-2.11	-0.493	8.86	-6.17
COCc1nc(C(=O)N2CCCCC2Cn2cc(C)cn2)cs1 (configuration not stated)	-5.14	-2.6	6.14	-7.79	-5.19	-1.47	5.42	6.8	-1.91	-4.71	-21.5
CC(C)c1nn(C)c(N(C)C)c1CNCc1ccc2c(c1)OCO2	-3	7.89	-15.5	1.82	-7	2.16	-2.45	-9	-0.493	11.1	0.321
CCN1CCC(CNC(=O)C2(c3cccc(C)c3)CC2)C1 (configuration not stated)	-2.88	-1.27	6.26	2.04	-7.69	5.81	10.1	13.3	11.5	15.2	-11.4
CCN(Cc1nc(C(C)C)no1)Cc1cccs1	-3.02	7.79	-1.84	6.48	5.8	1.38	12	6.22	1.07	-1.24	-5.13
COc1ccc(-n2ccc(C(=O)NCCN3CCCCC3C)n2)cc1 (configuration not stated)	-5.51	-8.11	-13.2	18.1	4.62	-6.01	1.62	-11.9	1.48	16.1	-12.9
CN1CCCN(C[C@@H]2CN(C(=O)CCC3CCCC3)C[C@@H]2CO)CC1	-5.09	7.79	1.31	18.7	4.62	-8.28	3.66	-0.683	6.45	11.1	-3.02
COc1ccc(NC(=O)C2CCOC2)c(N2CCN(C(C)=O)CC2)n1 (configuration not stated)	-2.36	2.7	-66.2	2.08	-0.391	2.5	19.7	2.27	8.91	11	-5.79
CN1C(=O)CC(C(=O)O)C12CCN(Cc1ccc(Cl)cc1F)CC2 (configuration not stated)	-2.86	10.7	-8	3.22	-0.487	2.6	10.1	10.2	6.01	21	-6.2
CC(C)c1nn(C)c(N2CCOCC2)c1CN[C@H](C)CO	-5.92	7.89	-9.46	-5.12	-1.96	1.44	3.3	-5.23	5.42	6.17	-4.66
CCc1noc(C)c1C(=O)N1CCCC1Cn1nc(C)cc1C (configuration not stated)	-3.14	5.26	-1.52	-4.06	2.71	1.8	-3.47	-20.2	4.43	13.6	-6.42
Cc1nn(C)c(C)c1C(=O)N1CCOCC1CC(=O)c1ccco1 (configuration not stated)	-2.08	0	5.49	5.37	4.19	-8.28	-0.0959	-9.68	0	7.79	-0.43
Cc1noc(C)c1-c1cccc(CC2CCN(C(=O)c3cc[nH]n3)C2)n1 (configuration not stated)	-2.86	10.7	9.02	7.09	-2.95	-1.17	8.72	15.2	4.25	8.97	-0.89
Cc1noc(C)c1C1CCCN1C(=O)CN1CC2(CCNCC2)OC1=O (configuration not stated)	-6.39	0	4.75	9.41	-1.35	-3.81	6.9	-4.21	3.7	0	-4.34
COc1ccc(C(=O)N(C)Cc2cccc(C#N)c2)c(OC)c1OC	-2.52	8.11	-1.05	10.9	1.95	-2.08	14.3	1.4	2.97	3.66	-2.24
COCCc1noc(CNC2CCCN(c3cccnn3)C2)n1 (configuration not stated)	-5.96	-5.2	-0.848	-4.06	-3.25	11	19.3	3.62	0	-3.7	0.853
Cc1ccc2c(ccn2CCC(=O)O)c1	-4.82	0	0.269	-0.473	1.07	-0.744	-2.83	11.2	1.07	3.7	0.48
c1cnc2c(c1)cc([C@H]1CCCO1)n2CCN1CCCCC1	4.1	9.46	12	-7.44	-7.91	-0.232	9.52	7.5	2.15	3.9	-12.4
